Among all 16,000 compounds or so, about 4,000 (25%) were called active. Another 26% or so got no clear call; they are omitted. Only a sample is shown. A number with no mark means an inactive call. Calls come from the whole dose curve; as a rule, active = well fitted curve in the direction sought with a large enough effect; inconclusive = small, poorly fitted or top-dose-only effect, or effect the other way; inactive = no such curve, though single readings can be large or run the other way.
Target: Cytochrome P450 2C9 (Homo sapiens) (UniProt P11712)
Assay: Cytochrome panel assay with activity outcomes
Details: recombinant CYP, pro-luciferin dealkylation, luminescence, p450-cyp2c9; series mostly up to 57.1 µM; activity, negative = inhibition: at the top concentration
% is set by controls: 0 for no effect and ±100 for the full control effect.

Sequence of Cytochrome P450 2C9 (Homo sapiens) (P11712 whole entry, looked up): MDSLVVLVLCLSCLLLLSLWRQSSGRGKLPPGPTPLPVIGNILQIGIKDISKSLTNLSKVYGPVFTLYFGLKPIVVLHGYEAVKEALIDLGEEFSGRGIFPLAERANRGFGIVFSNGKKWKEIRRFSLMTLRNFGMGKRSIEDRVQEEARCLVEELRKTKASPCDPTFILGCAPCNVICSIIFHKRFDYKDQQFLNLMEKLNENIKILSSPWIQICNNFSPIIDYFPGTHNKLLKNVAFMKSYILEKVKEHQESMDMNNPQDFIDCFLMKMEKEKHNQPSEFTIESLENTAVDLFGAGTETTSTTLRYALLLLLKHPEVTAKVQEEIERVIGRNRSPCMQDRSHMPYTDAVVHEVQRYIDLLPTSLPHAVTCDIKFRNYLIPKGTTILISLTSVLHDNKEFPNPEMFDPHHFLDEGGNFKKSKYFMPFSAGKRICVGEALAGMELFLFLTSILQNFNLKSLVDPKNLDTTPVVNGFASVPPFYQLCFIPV

SMILES | activity, negative = inhibition | AC50
CC(/C=N\NC(=O)Cn1c(C)nc2ccccc21)=C\c1ccccc1 | – | 2.82 µM (active)
CNC(=O)C(=O)NCCc1ccc(Cl)cc1 | -16.9% | –
Nc1ncnc2c1nc(Sc1ccc(Cl)cc1)n2[C@@H]1O[C@H]2COP(=O)(O)O[C@@H]2[C@H]1O | -10% | –
COc1ccccc1NC(=O)Cn1cncc1-c1ccc([N+](=O)[O-])cc1 | -12.7% | –
CC(C)(C)NC(=O)Cn1cnc([N+](=O)[O-])n1 | 6.83% | –
CC[N+](C)(C)c1cccc(O)c1 | -2.67% [at 25.6 µM] | –
C#CCCCC(=O)Nc1ccccc1 | 2.83% | –
O=C(O)C1CCN(c2ncnc3ccc(-c4ccccc4C(F)(F)F)cc23)CC1 | 4.43% [at 2.29 µM] | –
Nc1nc(-c2cc(-c3cccc4ccccc34)nc(N)n2)cc(-c2cccc3ccccc23)n1 | 10.6% [at 11.4 µM] | –
CO/N=C(\C)CCN1CCCCc2nc(C)c(C)cc21 | 8.57% [at 11.4 µM] | –
O=C(CSc1nc2ccccc2c(=O)n1NC(=O)Cc1ccccc1)NCc1ccccc1Cl | – | 0.398 µM (active)
COc1ccc(-c2nc3cnc(N4CCNCC4)nc3n(CCc3ccccc3)c2=O)cc1 | – | 3.98 µM (active)
O=c1c(CCc2ccccc2)nc2cncnc2n1Cc1ccc(F)cc1 | – | 7.94 µM (active)
CCOC(=O)COc1cc(OCC(=O)OCC)c2c(=O)cc(-c3ccccc3)oc2c1 | – | 8.91 µM (active)
O=c1cc(CSc2ccccc2)[nH]c(=S)[nH]1 | -6.77% | –
CCOC(=O)C(=CNCC(=O)O)C(=O)OCC | -3.32% | –
CN(C)C(=O)c1ccc(-c2nccc(Nc3ccc(F)cc3)n2)cc1 | -2.83% [at 2.29 µM] | –
CC(=O)NCCNc1ncnc2ccc(-c3cccc(NS(C)(=O)=O)c3)cc12 | -12.9% [at 2.29 µM] | –
COc1ccc(CNc2nc(-c3cccc(NS(C)(=O)=O)c3)nc3ccccc23)c(OC)c1 | – | 0.158 µM (active)
N#CCSc1nc2cc(C(=O)N3CCCC3)ccc2c(=O)n1Cc1ccccc1 | – | 3.98 µM (active)

SMILES | activity, negative = inhibition | AC50
COC(=O)c1c(C)oc2ccc(N(C(=O)c3ccncc3)S(=O)(=O)c3ccccc3)cc12 | – | 2.51 µM (active)
COc1cc(C(=O)Nc2nc3ccc4nc(C)sc4c3s2)cc(OC)c1OC | -37.3% | –
CC(=O)NCCNc1ncnc2ccc(-c3ccc4c(c3)OCO4)cc12 | 5.09% [at 2.29 µM] | –
NS(=O)(=O)c1ccc(NC(=O)Nc2cccc3ccccc23)cc1 | -9.47% [at 11.4 µM] | –
CC(=O)OC[C@H]1O[C@@H](O/N=C(\C)CCN2CCCCc3nc(C)c(C)cc32)[C@H](OC(C)=O)[C@@H](OC(C)=O)[C@H]1OC(C)=O | 23.5% [at 11.4 µM] | –
COc1cccc(Nc2ncc3nc(CCc4ccccc4)c(=O)n(Cc4cccs4)c3n2)c1 | 11% | –
Cc1ccc2nc(SCC(=O)NCc3cccs3)c(C#N)cc2c1 | -10.6% | –
COCCn1c(=O)[nH]c2cc(C(=O)N3CCN(c4ccccc4OC)CC3)ccc2c1=O | – | 7.94 µM (active)
Brc1ccc([C@H]2CN3CCSC3=N2)cc1 | -16% | –
CO[C@@H]1COC(=O)[C@H](C)NC(=O)[C@@H](C)COC(=O)CCC[C@H]1C | 10.9% [at 11.4 µM] | –
Cn1c(=O)n2n(c1=O)[C@H]1[C@H](O)[C@H]3O[C@H]3C(=O)[C@H]1CC2 | 7.6% [at 11.4 µM] | –
Cc1ccc(S(=O)(=O)NCc2cccc([N+](=O)[O-])c2)cc1 | 24.1% [at 11.4 µM] | –
C=CCOc1cccc(/C=N/NC(=O)C(=O)NCc2ccco2)c1 | 1.64% | –
FC(F)(F)c1nc(N2CCCC2)ncc1-c1nnnn1-c1ccccc1 | – | 6.31 µM (active)
Cc1cc(C)nc(SCCc2cccc[n+]2C)n1 | -3.45% [at 11.4 µM] | –
CC(=O)OC[C@@H]1O[C@H](C/C=N\O[C@@H](C)CN2CCCCc3nc(C)c(C)cc32)C=C[C@@H]1OC(C)=O | 10.2% [at 11.4 µM] | –
CN1CCN(c2ncc3ncc(=O)n(Cc4ccc(F)cc4)c3n2)CC1 | -10.8% | –
C=CCNC(=O)CC(=O)N/N=C/c1cccc(Br)c1 | -4.91% | –
CCOC(=O)C1=C(C)NC(=O)N[C@@H]1c1coc2cc(C)cc(C)c2c1=O | -14.5% [at 11.4 µM] | –
OCCn1cnc2c(SCc3ccccc3)ncnc21 | 12.5% [at 11.4 µM] | –

SMILES | activity, negative = inhibition | AC50
CN(C)c1nc(NCc2ccccc2)nc(N/N=C/c2ccc(Cl)cc2Cl)n1 | -11.7% | –
Cc1ccc(CSc2nnc3c(n2)OC2(Nc4ccccc4-3)C(=O)Nc3ccc(F)cc32)cc1 (stereo not drawn) | – | 8.91 µM (active)
CC(c1ccc(Cl)cc1)n1c(-c2ccc3ccccc3n2)n[nH]c1=S (stereo not drawn) | – | 2.51 µM (active)
Cc1cc(C)cc(-n2c(O)c(C=NC3CCS(=O)(=O)C3)c3ccccc3c2=O)c1 (stereo not drawn) | – | 4.47 µM (active)
C/C(CCN1CCCCc2nc(C)c(C)cc21)=N\OC[C@@H](O)COCc1ccco1 | -10.7% [at 11.4 µM] | –
Cc1ccc(SCc2ccc(C(=O)NCc3ccncc3)cc2)cc1 | – | 0.0126 µM (active)
CCCC[C@@H]1C[C@H]1C(NC(=O)c1ccco1)c1ccccc1 (stereo partly drawn) | – | 15.8 µM (active)
COc1ccc(CNn2c(C)nc3ccccc3c2=O)cc1 | – | 5.62 µM (active)
CNc1ncnc2c1ncn2[C@@H]1O[C@@H](CO)[C@H](O)[C@@H]1O | -1.43% | –
COc1ccccc1-c1cc(Nc2ccn[nH]2)ncn1 | -3.07% [at 2.29 µM] | –
CCC#CCOCC(=O)Nc1ccccc1 | 8.29% | –
O=C(CCNS(=O)(=O)c1cccs1)N1CCc2ccccc2C1 | -27.1% | –
Cc1ccc(CNC(=O)Cc2csc(Nc3nc(=S)[nH]c4ccccc34)n2)cc1 | – | 0.891 µM (active)
CC(C)Oc1cccc(-n2c(CCc3c[nH]c4ccc(Br)cc34)nc3ccccc3c2=O)c1 | – | inactive
COC(=O)[C@H](C)NC(=O)[C@@H](C)CO | 10.7% [at 11.4 µM] | –
O=C(NNc1cccc(Cl)n1)Nc1ccccc1Cl | 2.18% | –
CN(C)CCNC(=S)Nc1cccc(Cl)c1 | -8.2% | –
CN(C(=O)CC(NC(=O)c1ccccc1)(c1ccccc1)c1ccccc1)c1ccccc1 | – | 15.8 µM (active)

Reference: PubChem BioAssay AID1851 (National Center for Advancing Translational Sciences (NCATS), 2009)
